# Among all 330,000 compounds or so, about 7,700 (2.3%) were called active. Inconclusive results (about 26%) are left out. Calls come from the whole dose curve; as a rule, active = well fitted inhibition curve with a large enough effect; inconclusive = small, poorly fitted or top-dose-only effect, or effect the other way; inactive = flat fitted curve, though single readings scatter. Shown is part of a subset that was picked to be rich in actives. A call without a number means that no potency is given here.
# Experiment: qHTS screen for small molecules that inhibit ELG1-dependent DNA repair in human embryonic kidney (HEK293T) cells expressing luciferase-tagged ELG1; note: nearly all actives have a fitted effect of over 55% in size
# Conditions: HEK293T ELG1-luciferase reporter, luminescence, 16 h, DNA damage induced by 5-fluorouridine; series mostly up to 46.1 µM
# Method in brief: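 Overnight (16 hr) co-exposure of 2,000 cells/well to 5-fluorouridine and compound at 37 °C preceded detection. Luciferase was quantified via ONE-Glo luminescence; loss of signal denotes inhibition.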
# Potency is the fitted concentration of half-maximal effect.
row,Compound,Potency
1,N#CC1=C(SCc2ccc(C#N)cc2)N=C(N)C(c2nc(-c3ccccc3)cs2)C12CCCCC2 (stereo not given),inactive
2,COc1ccc(CCNC(=O)CSc2nnc(-c3cccc(F)c3)o2)cc1OC,inactive
3,NCCN1CCN2C(=O)CN(C(=O)c3ccccc3)CC12 (stereo not given),inactive
4,CCCCN(C(=O)c1ccc2ccccc2c1)c1c(N)n(CCCC)c(=O)[nH]c1=O,inactive
5,Cc1nn(CC(=O)N2CCCCC2)c(=O)c2nn(-c3ccccc3)c(C)c12,inactive
6,COc1ccc(-c2nnc(SCC(=O)NC3CCCCC3)o2)cc1OC,inactive
7,CCOc1ccc(-n2c(O)c(/C=N/Nc3nc(C)cc(C)n3)c3ccccc3c2=O)cc1,14.6 µM (active)
8,Cc1nc(NC(=O)c2cccc(Cl)c2)sc1-c1csc(Nc2cccc(Cl)c2)n1,inactive
9,Cc1ccc(S(=O)(=O)N2CCC(C(=O)NCCC3=CCCCC3)CC2)cc1C,inactive
10,COc1ccc(C(CNC(=O)c2ccc(NS(=O)(=O)c3ccc(F)c(C)c3)cc2)N(C)C)cc1 (stereo not given),inactive
11,CCn1c(/C=C/c2ccc([N+](=O)[O-])o2)nc2ccccc2c1=O,16.4 µM (active)
12,COc1ccc(C(=O)NC2CCN(C(=S)Nc3ccccc3)CC2)cc1,inactive
13,C=C1CCC(N(O)c2cc(C)on2)C(=C)CCC2C1CC2(C)C (stereo not given),inactive
14,COc1ccc(CCN(C)C(=O)C23CC4CC(CC(Cl)(C4)C2)C3)cc1OC,inactive
15,Cn1c(SCC(=O)N2CCCCC2)nc2c(c1=O)SCC2,inactive
16,COc1cc(OC)cc(-c2c(-c3cccs3)c3cc(-c4ccc(OC)cc4F)ccc3n2C)c1,inactive
17,CN(c1ccccc1)S(=O)(=O)c1ccc(Cl)c(C(=O)OCC(N)=O)c1,inactive
18,COc1ccc(N2CCN(c3ccc([N+](=O)[O-])cc3Cl)CC2)cc1,inactive
19,COCCN(CC(=O)Nc1ccccc1C)S(=O)(=O)c1ccc(S(=O)(=O)N2CCCC2)cc1,inactive
20,CC(=O)Nc1ccc(S(=O)(=O)NC(C)C(=O)OCCOc2ccc(F)cc2)cc1 (stereo not given),inactive

row,Compound,Potency
1,CCCCC(=O)Nc1nnc(S(=O)(=O)N(C)Cc2ccco2)s1,inactive
2,Cc1ccc(S(=O)(=O)N2CCC(C(=O)OCC(=O)N(C)c3ccccc3)CC2)cc1C,inactive
3,COc1cc(Cl)c(C)cc1NC(=O)CSc1nnc(CN2CCCC2)o1,inactive
4,O=C(CSc1ncnc2sccc12)NC1CCS(=O)(=O)C1 (stereo not given),inactive
5,COc1ccc(-c2nn(-c3ccccc3)cc2/C=N/Nc2ccccn2)cc1OC,14.6 µM (active)
6,O=C(c1cc2cc(F)ccc2[nH]1)N1CCN(c2ccc(F)cc2)CC1,inactive
7,COc1ccc(NC(=O)CN(C)CC(=O)Nc2cccc(C(F)(F)F)c2)cc1,inactive
8,COc1ccc(NS(=O)(=O)c2cc(NC(=O)/C=C/c3cc(OC)c(OC)c(OC)c3)ccc2N2CCCCC2)cc1,inactive
9,CC(OC(=O)c1ccc([N+](=O)[O-])cc1)C(=O)NCC1CCCCC1 (stereo not given),inactive
10,Cc1ccc(/C=C2/SC(=S)N(CCC(=O)NCCCN3CCOCC3)C2=O)cc1,inactive
11,O=C(N/N=C/C=C/c1ccccc1)C1CC1(c1ccccc1)c1ccccc1 (stereo not given),inactive
12,Oc1ccc2ccccc2c1N=Nc1nccs1,3.66 µM (active)
13,FC(F)(F)c1nc2ccccc2nc1N/N=C/c1ccc(Cl)cc1,inactive
14,COc1ccc(OC)c(S(=O)(=O)Nc2c(C)nn(C)c2C)c1,inactive
15,COc1ccc(C)cc1Nc1nc(-c2c(C)[nH]c3ccccc23)cs1,inactive
16,COc1ccc(CNC(=O)C(c2ccc(O)cc2)N(Cc2ccco2)C(=O)c2snc(C(N)=O)c2N)cc1 (stereo not given),6.51 µM (active)
17,NC(N)=Nc1nc(-c2ccccc2)c2cc(Cl)ccc2n1,inactive
18,CC(C)(C)c1cc(C(=O)N/N=C/c2ccc([N+](=O)[O-])s2)n[nH]1,5.17 µM (active)
19,Cc1ccc(N(Cc2ccccc2O)C(=O)c2ccccc2F)cc1,inactive
20,Cc1ccc(S(=O)(=O)N(C)CC(=O)NCCc2c[nH]c3ccccc23)cc1,14.6 µM (active)

row,Compound,Potency
1,C=CCSc1nnc(N2C(=O)C(O)=C(C(=O)c3ccco3)C2c2ccc(F)cc2)s1 (stereo not given),inactive
2,COC(=O)c1ccc(C(=O)NC2CC(C)(C)Cc3c2cnn3-c2ccc(F)cc2)nc1 (stereo not given),inactive
3,COc1ccccc1N1CCN(S(=O)(=O)c2ccc3c(c2)NC(=O)CS3)CC1,inactive
4,O=C(Nc1ccc(N2CCN(C(=O)C3CC3)CC2)cc1)c1cccs1,inactive
5,Cc1ccc(C(=O)COC(=O)CCN2C(=O)C3C4CCC(C4)C3C2=O)cc1C (stereo not given),inactive
6,COCCCNC(=O)CC1C[C@H](C(=O)N2CCCCC2)[C@@]2(CCc3ccccc3)c3[nH]c4ccccc4c3CCN2C1=O (stereo not given in full),inactive
7,CCNC(=O)NC(=O)C(C)OC(=O)c1cc(S(=O)(=O)N2CCCCCC2)ccc1OC (stereo not given),23.1 µM (active)
8,CCOC(=O)N1CCN(C(=O)Cn2cnc3ccccc3c2=O)CC1,inactive
9,CSCCC(NS(=O)(=O)c1ccc(C)cc1)C(=O)NCCc1c[nH]c2ccccc12 (stereo not given),inactive
10,c1ccc(-n2nnnc2-c2cccnc2)cc1,inactive
11,CCn1nc(C(=O)Nc2ccc(N3CCOCC3)cc2)c2ccccc2c1=O,inactive
12,CCOc1ccc(OCC)c(NC(=O)CN(C)S(=O)(=O)c2cccc3nsnc23)c1,16.4 µM (active)
13,O=C(CNC(=O)C1COc2ccccc2O1)N/N=C/c1cc(Br)c(O)c(Br)c1 (stereo not given),inactive
14,CCCN(CC(=O)Nc1ccccc1C)C(=O)c1ccc2[nH]c3c(c2c1)CC(C)CC3 (stereo not given),9.2 µM (active)
15,O=C(CN1CCN(c2ccccn2)CC1)Nc1ccc(Br)cc1,inactive
16,CCOc1ccc(C(=O)NCC(=O)N2CCN(c3ccc(C(F)(F)F)cn3)CC2)cc1,inactive
17,CCn1nc(C)c(CNC(=O)C2CCC(=O)N(Cc3cccc(F)c3)C2)c1C (stereo not given),inactive
18,COc1ccc(NC(=O)c2cc([N+](=O)[O-])ccc2NC(=O)CNC2CCCCC2C)c(OC)c1 (stereo not given),inactive
19,COc1cccc(CNc2nc(C(F)(F)F)nc3ccccc23)c1,13 µM (active)
20,CCCOC(=O)c1[nH]c2c(c1C)C(=O)CC(c1cc(OC)c(OC)c(OC)c1)C2 (stereo not given),5.17 µM (active)
